# The supplement of paper PMC10849652
# About 8,800 targets were measured; listed, in parts, are those with a hit and a random draw of the rest. About 0.5% of all pairs of compound and target were hits.
# Compound: C1=CC=C(C=C1)[C@H](COC2=CC3=C(C=C2)NC(=O)N3)NC(=O)C4=CC=CN(C4=O)CC5=CC(=C(C=C5)F)F
# Experiment: log2 fold change, soluble protein after heating vs DMSO (PISA); higher = thermal stabilisation; K562 lysate, 10 uM; active = over 0.2 and 3.5 SD of the protein, either way, in both replicates (recomputed)
# In short: (§1)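 Values give the log-two fold change in thermal stability against solvent controls, from duplicates. Crude K562 extract at 1 mg/mL protein, made by dounce homogenisation in PBS pH 7.4 with 1 mM MgCl2, was treated with 10 μM compound for 30 min. After 3 min heating across 48°C-58°C, aliquots were pooled, adjusted to 0.5% NP-40 at 4°C and centrifuged at 21,000xg for 90 min. The supernatant was measured by TMTpro 16plex LC-MS/MS with channel sums equalised.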
# Sequence of UniProt Q9NYP3 (Q9NYP3 whole entry, looked up): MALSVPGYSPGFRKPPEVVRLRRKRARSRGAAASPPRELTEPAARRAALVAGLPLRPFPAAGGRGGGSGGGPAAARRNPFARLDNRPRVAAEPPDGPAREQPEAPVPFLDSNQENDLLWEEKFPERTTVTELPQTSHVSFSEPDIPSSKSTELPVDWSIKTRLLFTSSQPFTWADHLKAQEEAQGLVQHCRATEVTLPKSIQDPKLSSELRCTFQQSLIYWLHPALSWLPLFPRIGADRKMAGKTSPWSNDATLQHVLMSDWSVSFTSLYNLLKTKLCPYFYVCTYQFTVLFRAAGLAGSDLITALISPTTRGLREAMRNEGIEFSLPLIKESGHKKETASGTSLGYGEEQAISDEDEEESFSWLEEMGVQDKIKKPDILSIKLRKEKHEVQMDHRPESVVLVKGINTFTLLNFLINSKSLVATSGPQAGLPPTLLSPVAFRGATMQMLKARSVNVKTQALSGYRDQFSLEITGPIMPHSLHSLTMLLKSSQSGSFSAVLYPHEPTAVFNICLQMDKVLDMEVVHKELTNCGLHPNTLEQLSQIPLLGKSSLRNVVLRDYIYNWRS
# Sequence of UniProt P30622 (P30622 whole entry, looked up): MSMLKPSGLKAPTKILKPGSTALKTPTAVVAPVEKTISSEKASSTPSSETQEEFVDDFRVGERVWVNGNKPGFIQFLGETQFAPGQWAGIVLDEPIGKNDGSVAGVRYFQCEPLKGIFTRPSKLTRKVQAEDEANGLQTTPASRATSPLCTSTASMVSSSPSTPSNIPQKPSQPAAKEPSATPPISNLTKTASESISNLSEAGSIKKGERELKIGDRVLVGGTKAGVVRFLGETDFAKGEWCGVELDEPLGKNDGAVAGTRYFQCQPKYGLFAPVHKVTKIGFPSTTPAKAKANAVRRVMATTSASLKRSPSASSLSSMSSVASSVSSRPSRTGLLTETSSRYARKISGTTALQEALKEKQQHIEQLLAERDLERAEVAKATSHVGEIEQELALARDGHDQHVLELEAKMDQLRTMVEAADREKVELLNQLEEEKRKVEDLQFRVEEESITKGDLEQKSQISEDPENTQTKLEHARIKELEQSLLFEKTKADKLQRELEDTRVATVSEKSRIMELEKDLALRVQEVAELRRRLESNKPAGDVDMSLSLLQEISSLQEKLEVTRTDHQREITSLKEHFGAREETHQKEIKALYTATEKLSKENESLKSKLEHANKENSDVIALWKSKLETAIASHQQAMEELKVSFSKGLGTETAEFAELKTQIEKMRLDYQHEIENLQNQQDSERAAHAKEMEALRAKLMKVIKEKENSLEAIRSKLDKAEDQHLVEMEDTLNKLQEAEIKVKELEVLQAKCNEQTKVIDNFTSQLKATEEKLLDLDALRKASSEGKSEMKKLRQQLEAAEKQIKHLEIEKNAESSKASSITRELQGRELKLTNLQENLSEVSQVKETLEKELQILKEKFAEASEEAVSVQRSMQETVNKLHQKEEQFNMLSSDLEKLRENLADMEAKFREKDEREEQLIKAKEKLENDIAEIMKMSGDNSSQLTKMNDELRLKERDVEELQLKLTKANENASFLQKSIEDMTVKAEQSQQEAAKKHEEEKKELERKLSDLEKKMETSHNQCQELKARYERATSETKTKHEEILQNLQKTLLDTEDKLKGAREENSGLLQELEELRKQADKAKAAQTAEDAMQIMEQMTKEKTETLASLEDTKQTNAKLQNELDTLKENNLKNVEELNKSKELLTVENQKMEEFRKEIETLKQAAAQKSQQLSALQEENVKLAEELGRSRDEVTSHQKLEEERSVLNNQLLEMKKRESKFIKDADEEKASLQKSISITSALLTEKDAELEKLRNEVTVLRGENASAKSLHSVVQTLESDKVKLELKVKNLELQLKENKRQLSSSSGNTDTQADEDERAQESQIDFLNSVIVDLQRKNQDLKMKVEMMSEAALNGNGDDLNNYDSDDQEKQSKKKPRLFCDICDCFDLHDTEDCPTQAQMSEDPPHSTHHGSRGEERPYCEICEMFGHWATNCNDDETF
# Sequence of UniProt Q8IWV2 (Q8IWV2 whole entry, looked up): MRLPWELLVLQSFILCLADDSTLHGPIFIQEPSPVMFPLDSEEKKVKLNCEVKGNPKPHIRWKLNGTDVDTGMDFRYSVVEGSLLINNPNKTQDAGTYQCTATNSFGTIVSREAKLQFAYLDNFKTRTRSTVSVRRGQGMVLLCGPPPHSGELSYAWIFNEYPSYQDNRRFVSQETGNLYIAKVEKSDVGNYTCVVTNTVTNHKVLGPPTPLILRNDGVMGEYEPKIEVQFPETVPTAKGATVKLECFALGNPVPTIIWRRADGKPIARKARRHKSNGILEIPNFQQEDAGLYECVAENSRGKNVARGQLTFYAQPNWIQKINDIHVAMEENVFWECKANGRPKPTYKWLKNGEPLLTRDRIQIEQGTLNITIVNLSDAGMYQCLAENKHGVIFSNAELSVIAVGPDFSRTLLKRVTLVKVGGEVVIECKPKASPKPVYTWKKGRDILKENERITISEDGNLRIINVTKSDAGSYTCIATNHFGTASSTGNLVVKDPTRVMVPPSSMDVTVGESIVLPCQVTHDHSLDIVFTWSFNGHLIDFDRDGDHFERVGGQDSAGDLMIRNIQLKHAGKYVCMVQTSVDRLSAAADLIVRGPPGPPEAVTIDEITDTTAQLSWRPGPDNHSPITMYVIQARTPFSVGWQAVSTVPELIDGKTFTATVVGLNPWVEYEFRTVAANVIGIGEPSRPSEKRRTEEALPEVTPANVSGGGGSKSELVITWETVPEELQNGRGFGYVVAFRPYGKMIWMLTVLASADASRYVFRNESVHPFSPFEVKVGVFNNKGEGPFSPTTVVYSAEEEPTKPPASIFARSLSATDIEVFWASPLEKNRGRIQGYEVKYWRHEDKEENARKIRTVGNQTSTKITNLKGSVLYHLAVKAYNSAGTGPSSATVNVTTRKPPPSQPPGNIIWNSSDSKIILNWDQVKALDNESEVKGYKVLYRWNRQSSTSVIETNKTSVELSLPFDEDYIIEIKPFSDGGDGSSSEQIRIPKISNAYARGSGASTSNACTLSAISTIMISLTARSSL
# Sequence of UniProt Q6ZWL3 (Q6ZWL3 whole entry, looked up): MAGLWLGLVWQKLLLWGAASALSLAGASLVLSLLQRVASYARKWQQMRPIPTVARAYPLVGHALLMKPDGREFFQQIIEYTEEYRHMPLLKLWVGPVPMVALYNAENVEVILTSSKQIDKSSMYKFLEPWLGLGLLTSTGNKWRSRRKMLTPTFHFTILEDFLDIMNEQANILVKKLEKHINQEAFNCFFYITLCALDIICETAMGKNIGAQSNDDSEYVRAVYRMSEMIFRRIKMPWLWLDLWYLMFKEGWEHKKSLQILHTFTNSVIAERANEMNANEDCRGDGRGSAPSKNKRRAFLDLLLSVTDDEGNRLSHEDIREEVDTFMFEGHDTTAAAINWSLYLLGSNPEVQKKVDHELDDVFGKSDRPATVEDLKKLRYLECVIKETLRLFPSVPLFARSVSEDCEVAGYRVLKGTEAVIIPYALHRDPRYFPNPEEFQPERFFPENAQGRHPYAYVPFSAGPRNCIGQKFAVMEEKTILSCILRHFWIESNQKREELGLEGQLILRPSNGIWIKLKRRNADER
# Sequence of UniProt Q08345 (Q08345 whole entry, looked up): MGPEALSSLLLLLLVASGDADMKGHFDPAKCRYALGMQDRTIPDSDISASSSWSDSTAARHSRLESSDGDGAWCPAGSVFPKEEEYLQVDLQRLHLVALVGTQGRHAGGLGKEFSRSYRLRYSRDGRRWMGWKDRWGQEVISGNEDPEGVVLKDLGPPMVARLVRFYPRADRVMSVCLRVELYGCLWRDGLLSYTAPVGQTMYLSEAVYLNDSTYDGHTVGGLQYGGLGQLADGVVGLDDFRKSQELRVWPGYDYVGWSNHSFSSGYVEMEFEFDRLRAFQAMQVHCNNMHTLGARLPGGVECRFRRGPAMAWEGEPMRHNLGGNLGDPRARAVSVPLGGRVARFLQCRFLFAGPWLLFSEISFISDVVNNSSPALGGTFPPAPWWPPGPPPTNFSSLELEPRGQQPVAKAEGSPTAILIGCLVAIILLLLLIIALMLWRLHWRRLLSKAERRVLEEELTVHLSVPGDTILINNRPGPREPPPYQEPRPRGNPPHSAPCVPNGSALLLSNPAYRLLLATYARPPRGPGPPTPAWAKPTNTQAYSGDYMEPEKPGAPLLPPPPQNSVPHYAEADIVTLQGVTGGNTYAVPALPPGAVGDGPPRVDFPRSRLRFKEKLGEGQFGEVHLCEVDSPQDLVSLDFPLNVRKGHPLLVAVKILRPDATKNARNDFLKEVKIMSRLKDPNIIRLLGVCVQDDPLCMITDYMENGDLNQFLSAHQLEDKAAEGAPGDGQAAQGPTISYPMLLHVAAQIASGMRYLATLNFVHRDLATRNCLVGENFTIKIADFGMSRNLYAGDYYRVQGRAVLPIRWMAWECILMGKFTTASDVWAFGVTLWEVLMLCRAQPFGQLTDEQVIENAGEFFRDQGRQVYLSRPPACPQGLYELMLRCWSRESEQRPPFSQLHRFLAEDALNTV
# Sequence of UniProt Q6UX07 (Q6UX07 whole entry, looked up): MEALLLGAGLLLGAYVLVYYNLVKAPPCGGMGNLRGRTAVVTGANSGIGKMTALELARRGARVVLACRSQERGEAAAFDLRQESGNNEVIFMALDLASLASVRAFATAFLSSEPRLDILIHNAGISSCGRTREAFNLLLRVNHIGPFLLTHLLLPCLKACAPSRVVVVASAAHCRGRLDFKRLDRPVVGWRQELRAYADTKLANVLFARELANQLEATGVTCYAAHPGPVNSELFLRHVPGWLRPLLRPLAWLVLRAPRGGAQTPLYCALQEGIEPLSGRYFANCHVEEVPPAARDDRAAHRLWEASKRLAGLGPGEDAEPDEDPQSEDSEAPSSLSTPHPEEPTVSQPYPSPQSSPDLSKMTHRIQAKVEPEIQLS
# Sequence of UniProt P24311 (P24311 whole entry, looked up): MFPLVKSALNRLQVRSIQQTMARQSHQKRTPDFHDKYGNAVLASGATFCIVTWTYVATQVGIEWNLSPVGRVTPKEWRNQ
row,Target,log2 fold change
1,CNTN4 (UniProt Q8IWV2),0.046 (inactive)
2,CYP4V2 (UniProt Q6ZWL3),-0.119 (inactive)
3,COL6A3 (UniProt P12111),-0.008 (inactive)
4,CRLS1 (UniProt Q9UJA2),-0.349 (inactive)
5,DHRS13 (UniProt Q6UX07),-0.13 (inactive)
6,DDR1 isoform 5 (UniProt Q08345),-0.1 (inactive)
7,CLIP1 isoform 2 (UniProt P30622),0.11 (inactive)
8,CSRP2 (UniProt Q16527),-0.031 (inactive)
9,DONSON (UniProt Q9NYP3),-0.043 (inactive)
10,DLGAP5 isoform 3 (UniProt Q15398),-0.167 (inactive)
11,DIAPH1 (UniProt H9KV28),0.009 (inactive)
12,CHMP4A (UniProt H0YIN6),0.032 (inactive)
13,CSDE1 isoform 3 (UniProt O75534),-0.18 (inactive)

# Compound: CC1=C(SC2=C1C(=N[C@H](C3=NN=C(N32)C)CC(=O)N)C4=CC=C(C=C4)Cl)C
# Experiment: as above
# In short: as §1
row,Target,log2 fold change
1,CNTN4 (UniProt Q8IWV2),0.073 (inactive)
2,CYP4V2 (UniProt Q6ZWL3),0.188 (inactive)
3,COL6A3 (UniProt P12111),-0.04 (inactive)
4,CRLS1 (UniProt Q9UJA2),0.044 (inactive)
5,DHRS13 (UniProt Q6UX07),0.059 (inactive)
6,DDR1 isoform 5 (UniProt Q08345),0.057 (inactive)
7,CLIP1 isoform 2 (UniProt P30622),-0.03 (inactive)
8,CSRP2 (UniProt Q16527),-0.018 (inactive)
9,DONSON (UniProt Q9NYP3),0.068 (inactive)
10,DLGAP5 isoform 3 (UniProt Q15398),0.031 (inactive)
11,DIAPH1 (UniProt H9KV28),0.023 (inactive)
12,CHMP4A (UniProt H0YIN6),0.166 (inactive)
13,CSDE1 isoform 3 (UniProt O75534),-0.098 (inactive)

# Compound: CC1=C2C(=CC=C1)N=C(N(C2=O)C3=CC=CC=C3C)CN4C=NC5=C(N=CN=C54)N
# Experiment: as above
# In short: as §1
row,Target,log2 fold change
1,CNTN4 (UniProt Q8IWV2),0.105 (inactive)
2,DAPK1 isoform 3 (UniProt P53355),0.035 (inactive)
3,CNNM2 (UniProt Q9H8M5),0.041 (inactive)
4,CYP2S1 isoform 2 (UniProt Q96SQ9),0.033 (inactive)
5,"CLIP1, A0A3B3ITA2",0.035 (inactive)
6,DDAH1 (UniProt O94760),0.005 (inactive)
7,DCTN1 isoform 4 (UniProt Q14203),0.013 (inactive)
8,CUX1 isoform 2 (UniProt Q13948),0.03 (inactive)
9,CHFR (UniProt Q96EP1),0.027 (inactive)
10,DALRD3 (UniProt Q5D0E6),0.193 (inactive)
11,COL12A1 (UniProt Q99715),0.08 (inactive)
12,COX7B (UniProt P24311),-0.031 (inactive)
13,DESI2 (UniProt Q9BSY9),-0.142 (inactive)
14,DHX32 (UniProt Q7L7V1),-0.086 (inactive)
15,CORO7 (UniProt P57737),0.18 (inactive)
16,CLASP1 isoform 4 (UniProt Q7Z460),0.056 (inactive)
17,DIAPH1 (UniProt H9KV28),0.007 (inactive)
18,DNAJC24 (UniProt Q6P3W2),0.007 (inactive)
19,CNK3/IPCEF1 isoform 2 (UniProt G9CGD6),-0.032 (inactive)
20,CPLX1 (UniProt O14810),-0.08 (inactive)
21,DNA2 (UniProt P51530),0.047 (inactive)

# Compound: Cc1sc2c(c1C)C(c1ccc(Cl)cc1)=N[C@@H](CC(=O)OC(C)(C)C)c1nnc(C)n1-2
# Experiment: as above
# In short: as §1
row,Target,log2 fold change
1,CSNK1A1 isoform 3 (UniProt P48729),0.021 (inactive)
2,DAPK1 isoform 3 (UniProt P53355),0.013 (inactive)
3,CNNM2 (UniProt Q9H8M5),0.034 (inactive)
4,CYP2S1 isoform 2 (UniProt Q96SQ9),-0.123 (inactive)
5,CYP4V2 (UniProt Q6ZWL3),0.035 (inactive)
6,COL6A3 (UniProt P12111),-0.079 (inactive)
7,DDAH1 (UniProt O94760),0.15 (inactive)
8,DCTN1 isoform 4 (UniProt Q14203),-0.13 (inactive)
9,CUX1 isoform 2 (UniProt Q13948),0.075 (inactive)
10,CHFR (UniProt Q96EP1),-0.056 (inactive)
11,COL12A1 (UniProt Q99715),-0.078 (inactive)
12,DHRS13 (UniProt Q6UX07),-0.099 (inactive)
13,COX7B (UniProt P24311),-0.027 (inactive)
14,DDR1 isoform 5 (UniProt Q08345),-0.09 (inactive)
15,CLIP1 isoform 2 (UniProt P30622),0.009 (inactive)
16,DONSON (UniProt Q9NYP3),0.013 (inactive)
17,CORO7 (UniProt P57737),0.165 (inactive)
18,DLGAP5 isoform 3 (UniProt Q15398),-0.036 (inactive)
19,DNAJC24 (UniProt Q6P3W2),0.024 (inactive)
20,CNK3/IPCEF1 isoform 2 (UniProt G9CGD6),0 (inactive)
21,CPLX1 (UniProt O14810),-0.239 (inactive)
22,CHMP4A (UniProt H0YIN6),-0.222 (inactive)
23,DNM2 isoform 4 (UniProt P50570),0.025 (inactive)
24,DNA2 (UniProt P51530),0.072 (inactive)
